In PubChem BioAssay (NCI) one finds growth data, which are given here for 39 compounds.

The panel holds about 83,000 compounds, 20% with a hit somewhere; the sample as a whole holds those more often.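 Cell lines were cultured in 96-well plates, exposed to a single compound concentration, and assessed for percent growth 48 hours later.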 The source made the active and inactive calls. Rule for the calls: active = growth percent below 10; inactive = the rest.

The subject of this assay is HL-60(TB) leukemia. The assay is described as follows: NCI-60 one-dose screen, 48 h (100 = growth as untreated, 0 = no growth, -100 = all killed). The settings on record: 10 µM unless noted.
As for `Cc1ccc(NC(=O)c2cc(/C=C/C(=O)NO)cc(C(F)(F)F)c2)cc1Nc1nccc(-c2cccnc2)n1`, the growth was 0.414% (active). The figure for `CCOC(=O)c1c(NC(=O)c2ccc(C(F)(F)F)cc2)sc2c(CN3CCN(C)CC3)c(O)ccc12` is -36.8% (active). In the case of `Nc1cc(-c2c[nH]c3ccc(F)cc23)nc2cc(-c3c[nH]c4ccc(F)cc34)nn12`, the growth is -37.6% (active). The figure for `CC(C)C(=O)Nc1ccc(-c2nc(-c3cccc(O)c3)c(-c3ccnc(Br)c3)[nH]2)cc1` is -40.4% (active); for `COc1cc(OC)cc(-c2cc(-c3c[nH]c4ccccc34)nc(-c3c[nH]c4ccccc34)c2C#N)c1` it is 102% (inactive); for `O=C1Nc2ccccc2/C1=N\c1nnc(-c2ccccc2)o1` it is 99.6% (inactive).

`Cc1cc(C(=O)Nc2sc3c(c2C(N)=O)CCC(=O)C3)ccc1OCCN1CCCCC1`: the growth is 63.3% (inactive). The figure for `COc1ccc(NC(=O)c2sc3nc(-c4cnccn4)cc(-c4cccs4)c3c2N)cc1` is 56.2% (inactive). The figure for `CCN1C(=S)N(c2ccccc2)C2NC(=O)N(/N=C/C=C/c3ccccc3OC)C21` (centres undefined) is 64.2% (inactive); for `C=CCn1c(-c2nc3ccc(C(=C(C#N)C#N)c4ccccc4)cc3[nH]2)cc2cc(Br)ccc21` it is 59.2% (inactive). As for `COc1ccc(-c2nn(-c3ccc(S(C)(=O)=O)cc3)cc2/C=N/O)cc1`, the growth is 103% (inactive). The figure for `Cc1ccc2c(n1)C(=O)C(Cl)=C(Nc1ccc(C)c(C)c1)C2=O` is 58.4% (inactive).

Regarding `Cc1[nH]c(C(=O)Nc2ccccc2OCc2cccc(C(=O)NC3CCCNC3)c2)c(Cl)c1Cl` (centres undefined), the growth was -53.9% (active). The figure for `CN1CCN(Cc2ccc(NC(=O)c3cncc(C#Cc4cnc5ccc(N6CCOCC6)nn45)c3)cc2C(F)(F)F)CC1` is -40.8% (active); for `Cc1ccc(NC(=S)NNC(=S)Nc2ccc(C)cc2)cc1` it is 97.1% (inactive).

In the case of `O=C(CSc1nnc(-c2ccc(Cl)cc2)n1-c1ccccc1)Nc1cccc(F)c1`, the growth is 71.7% (inactive). The figure for `CC[C@]12C=CCN3CC[C@@]4(c5cc(NC(=O)COc6cc(O)c7c(=O)cc(-c8ccccc8)oc7c6)c(OC)cc5N(C)[C@H]4[C@@](O)(C(=O)OC)[C@@H]1OC(C)=O)[C@@H]32` is -44.9% (active). Turning to `Cc1ccc(-c2csc(N/N=C/c3nc4ccccc4n3C3CC3)n2)cc1`, the growth was 7.25% (active). The figure for `CCO/C=N/C1=C(C#N)C(c2ccc(OC)cc2)c2sc3c(C)cccc3c2O1` (centres undefined) is -18.5% (active). Turning to `COc1ccc(C(=O)c2c(N)c(C#N)cn2-c2ccc(Cl)cc2Cl)cc1`, the growth is 84.7% (inactive). For `COc1ccc(-c2nc3cc(Cl)c(Cl)cc3n2CC(=O)N=Nc2c(O)[nH]c3ccc(OC)cc23)cc1`, the growth is 86.3% (inactive). The figure for `CSc1ccc2c(c1)N(C(=O)/C(C#N)=C/c1c[nH]c3ccccc13)c1ccccc1S2` is 12.8% (inactive); for `O=C(O)CNS(=O)(=O)c1ccc(Oc2ccc(S(=O)(=O)NCC(=O)O)cc2)cc1` it is 91% (inactive); for `CN(C)CC(=O)Nc1nc(-c2cccc(NS(=O)(=O)c3cccc4c(N(C)C)cccc34)c2)cs1` it is 80.8% (inactive). For the compound `Brc1cccc(-c2cc(-c3ccc4c(c3)OC=CO4)[nH]n2)c1`, the growth was 14.7% (inactive). As for `COc1ccc(/C=N/NC(=O)CSc2nc(-c3cnccn3)cc(-c3cccs3)c2C#N)cc1`, the growth was 93.8% (inactive). The figure for `COc1ccc([C@H]2C(=O)N(c3cc(OC)c(OC)c(OC)c3)[C@@H]2c2ccc(OC)c(O)c2)cc1` is -21.2% (active).

Take `COc1cc2nc(-c3ccc(C(F)(F)F)cc3)cc(OCCCNCC3CCCO3)c2cc1OC` (centres undefined): the growth was 11.9% (inactive). The figure for `CCCCCCNC(=O)Oc1ccc(/C(=C(\C)c2ccc(Cl)cc2)c2ccc(OCCN(C)C)cc2)cc1` is -8.4% (active); for `Cc1ccc(C(=O)CSc2nnc(-c3ccc(-c4ccc(Cl)cc4)nc3C)o2)cc1` it is 103% (inactive); for `N=C1CC(=O)NN1C(=O)CSc1nc2sc3c(c2c(=O)n1-c1ccc(Cl)cc1)CCCC3` it is 108% (inactive). The figure for `O=S(=O)(Nc1ccc(-n2cnc3cc(-c4ccc(O)cc4)ccc32)cc1)C1CC1` is 56.9% (inactive); for `CCC(=C(c1ccc(OCCN2CCCCCC2)cc1)c1ccc(OCCN2CCCCCC2)cc1)c1ccc(Cl)cc1` it is -38.8% (active); for `Cc1nc(-c2cc3ccccc3oc2=O)ccc1C(=O)/C=C/c1ccc(N2CCOCC2)cc1` it is 38.7% (inactive). The figure for `CS(=O)(=O)Nc1ccc(-c2nn(-c3ccc(S(C)(=O)=O)cc3)cc2/C=C/C(=O)c2ccc(NC(=O)CO[N+](=O)[O-])cc2)cc1` is 107% (inactive); for `O=C(COc1cccc2cccnc12)Nc1ccc(C(=O)/C=C/c2ccc(Cl)cc2)cc1` it is 64.4% (inactive); for `NS(=O)(=O)c1nnc(/N=C/c2c(O)[nH]c3ccccc23)s1` it is 123% (inactive).

Regarding `CCNCCOc1ccc(/C(=C(/CC)c2ccc(Cl)cc2)c2ccc(OCCCN(C)C)cc2)cc1`, the growth is -61.5% (active). The figure for `O=C(CCl)Nc1ccc(NC(=O)c2cc(Cl)ccc2O)c(Cl)c1` is 49.3% (inactive).
